Measurements published in PubChem BioAssay AID1159580 (chemical genetic matrix, 2015).
In all, about 5,500 compounds went through this assay and about 2,000 (36%) were called active. Another 18% or so got no clear call; they are omitted. No stated cut-off is given here; in the data, active means normalized growth mostly below about 0.91 (no sharp cut-off); inconclusive means no clear call, values can overlap the other calls; inactive means mostly above about 0.92. This is one part of the list.

Experiment: chemical genetic growth profiling, strain panel (AID 1159580);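 further: tested at 20 µM; growth read once vehicle control cultures reached saturation at 30 °C; 1 = growth at the plate median or of vehicle wells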
Settings: growth OD

Measured: normalized growth

CC(=O)CCCCn1c(=O)c2c(ncn2C)n(C)c1=O
inactive: S. cerevisiae deletion strains, locus YJR066W, strain TOR1, stronger effect = lower value 0.958 | S. cerevisiae deletion strains, locus YJR075W, strain HOC1, stronger effect = lower value 1.01 | S. cerevisiae deletion strains, locus YKL009W, strain mrt4, stronger effect = lower value 0.994 | S. cerevisiae deletion strains, locus YKL068W, stronger effect = lower value 0.997 | S. cerevisiae deletion strains, locus YKL085W, strain MDH1 (second series), stronger effect = lower value 1 | S. cerevisiae deletion strains, locus YKL085W, strain MDH1, stronger effect = lower value 1 | S. cerevisiae deletion strains, locus YKL160W, strain elf1, stronger effect = lower value 1.02 | S. cerevisiae deletion strains, locus YKL190W, strain CNB1, stronger effect = lower value 1.02 | S. cerevisiae deletion strains, locus YKR001C, strain vps1, stronger effect = lower value 1.02 | S. cerevisiae deletion strains, locus YKR026C, strain gcn3, stronger effect = lower value 1.01 | S. cerevisiae deletion strains, locus YKR091W, strain srl3, stronger effect = lower value 1.01 | S. cerevisiae deletion strains, locus YLL001W, strain dnm1, stronger effect = lower value 1.01 | S. cerevisiae deletion strains, locus YLL026W, stronger effect = lower value 1.01 | S. cerevisiae deletion strains, locus YLL041C, strain sdh2, stronger effect = lower value 1.01 | S. cerevisiae deletion strains, locus YLR027C, strain aat2, stronger effect = lower value 1 | S. cerevisiae deletion strains, locus YLR039C, strain RIC1, stronger effect = lower value 1.03 | S. cerevisiae deletion strains, locus YLR058C, strain SHM2, stronger effect = lower value 1.02 | S. cerevisiae deletion strains, locus YLR102C, strain apc9, stronger effect = lower value 0.997 | S. cerevisiae deletion strains, locus YLR113W, strain HOG1, stronger effect = lower value 1 | S. cerevisiae deletion strains, locus YLR221C, strain rsa3, stronger effect = lower value 1.02 | S. cerevisiae deletion strains, locus YLR258W, strain gsy2, stronger effect = lower value 1.01 | S. cerevisiae deletion strains, locus YLR262C, strain YPT6 (second series), stronger effect = lower value 1.01 | S. cerevisiae deletion strains, locus YLR262C, strain YPT6, stronger effect = lower value 1.09 | S. cerevisiae deletion strains, locus YLR268W, strain sec22, stronger effect = lower value 1.01 | S. cerevisiae deletion strains, locus YLR320W, strain mms22, stronger effect = lower value 1.03 | S. cerevisiae deletion strains, locus YLR330W, strain CHS5, stronger effect = lower value 1.01 | S. cerevisiae deletion strains, locus YLR342W, strain FKS1 (second series), stronger effect = lower value 0.979 | S. cerevisiae deletion strains, locus YLR342W, strain FKS1, stronger effect = lower value 1.01 | S. cerevisiae deletion strains, locus YLR357W, strain rsc2, stronger effect = lower value 1.07 | S. cerevisiae deletion strains, locus YLR370C, strain arc18, stronger effect = lower value 1.02 | S. cerevisiae deletion strains, locus YLR371W, strain rom2, stronger effect = lower value 0.993 | S. cerevisiae deletion strains, locus YLR384C, strain iki3, stronger effect = lower value 1.02 | S. cerevisiae deletion strains, locus YLR418C, strain cdc73, stronger effect = lower value 0.982 | S. cerevisiae deletion strains, locus YML016C, strain PPZ1, stronger effect = lower value 1.02 | S. cerevisiae deletion strains, locus YML032C, strain rad52, stronger effect = lower value 0.997 | S. cerevisiae deletion strains, locus YML120C, strain ndi1, stronger effect = lower value 1.02 | S. cerevisiae deletion strains, locus YML124C, strain tub3, stronger effect = lower value 0.996 | S. cerevisiae deletion strains, locus YMR058W, strain fet3, stronger effect = lower value 1.02 | S. cerevisiae deletion strains, locus YMR078C, strain ctf18, stronger effect = lower value 0.996 | S. cerevisiae deletion strains, locus YMR125W, strain sto1, stronger effect = lower value 1.02 | S. cerevisiae deletion strains, locus YMR129W, stronger effect = lower value 1.01 | S. cerevisiae deletion strains, locus YMR205C, strain PFK2, stronger effect = lower value 1.04 | S. cerevisiae deletion strains, locus YMR223W, strain ubp8, stronger effect = lower value 0.975 | S. cerevisiae deletion strains, locus YMR231W, strain pep5, stronger effect = lower value 1.02 | S. cerevisiae deletion strains, locus YMR307W, strain GAS1, stronger effect = lower value 0.995 | S. cerevisiae deletion strains, locus YNL067W, strain RPL9B, stronger effect = lower value 1.04 | S. cerevisiae deletion strains, locus YNL071W, strain lat1, stronger effect = lower value 1.01 | S. cerevisiae deletion strains, locus YNL128W, strain TEP1, stronger effect = lower value 0.998 | S. cerevisiae deletion strains, locus YNL175C, strain NOP13, stronger effect = lower value 1.02 | S. cerevisiae deletion strains, locus YNL183C, strain NPR1, stronger effect = lower value 0.924 | S. cerevisiae deletion strains, locus YNL197C, strain WHI3, stronger effect = lower value 1.01 | S. cerevisiae deletion strains, locus YNL209W, strain ssb2, stronger effect = lower value 1.01 | S. cerevisiae deletion strains, locus YNL224C, strain SQS1, stronger effect = lower value 1 | S. cerevisiae deletion strains, locus YNL233W, strain BNI4, stronger effect = lower value 1.02 | S. cerevisiae deletion strains, locus YNL248C, strain rpa49, stronger effect = lower value 1.01 | S. cerevisiae deletion strains, locus YNL250W, strain rad50, stronger effect = lower value 1.02 | S. cerevisiae deletion strains, locus YNL271C, strain bni1, stronger effect = lower value 1 | S. cerevisiae deletion strains, locus YNL298W, strain CLA4, stronger effect = lower value 1 | S. cerevisiae deletion strains, locus YNL307C, strain MCK1, stronger effect = lower value 0.99 | S. cerevisiae deletion strains, locus YNL322C, strain KRE1 (second series), stronger effect = lower value 1.02 | S. cerevisiae deletion strains, locus YNL322C, strain KRE1, stronger effect = lower value 1.01 | S. cerevisiae deletion strains, locus YNR049C, strain mso1, stronger effect = lower value 1.01 | S. cerevisiae deletion strains, locus YNR052C, strain pop2, stronger effect = lower value 1.01 | S. cerevisiae deletion strains, locus YOL006C, strain TOP1, stronger effect = lower value 1.08 | S. cerevisiae deletion strains, locus YOL012C, strain htz1 1.51 | S. cerevisiae deletion strains, locus YOL147C, strain pex11, stronger effect = lower value 1 | S. cerevisiae deletion strains, locus YOR001W, strain rrp6, stronger effect = lower value 1.04 | S. cerevisiae deletion strains, locus YOR061W, strain CKA2, stronger effect = lower value 1.02 | S. cerevisiae deletion strains, locus YOR069W, strain VPS5, stronger effect = lower value 1.01 | S. cerevisiae deletion strains, locus YOR070C, strain gyp1, stronger effect = lower value 1.01 | S. cerevisiae deletion strains, locus YOR080W, strain dia2, stronger effect = lower value 1.02 | S. cerevisiae deletion strains, locus YOR083W, strain WHI5 (second series), stronger effect = lower value 1.05 | S. cerevisiae deletion strains, locus YOR083W, strain WHI5, stronger effect = lower value 1 | S. cerevisiae deletion strains, locus YOR106W, strain vam3, stronger effect = lower value 1.02 | S. cerevisiae deletion strains, locus YOR136W, strain idh2, stronger effect = lower value 0.996 | S. cerevisiae deletion strains, locus YOR144C, strain elg1, stronger effect = lower value 0.99 | S. cerevisiae deletion strains, locus YOR184W, strain ser1, stronger effect = lower value 0.999 | S. cerevisiae deletion strains, locus YOR231W, strain MKK1, stronger effect = lower value 0.977 | S. cerevisiae deletion strains, locus YOR265W, strain rbl2, stronger effect = lower value 1.01 | S. cerevisiae deletion strains, locus YOR270C, strain vph1, stronger effect = lower value 1.04 | S. cerevisiae deletion strains, locus YOR290C, strain snf2, stronger effect = lower value 1 | S. cerevisiae deletion strains, locus YOR316C, strain cot1, stronger effect = lower value 0.999 | S. cerevisiae deletion strains, locus YPL051W, strain arl3, stronger effect = lower value 1.01 | S. cerevisiae deletion strains, locus YPL055C, strain LGE1, stronger effect = lower value 1.04 | S. cerevisiae deletion strains, locus YPL078C, strain atp4, stronger effect = lower value 1.01 | S. cerevisiae deletion strains, locus YPL106C, strain sse1, stronger effect = lower value 1.03 | S. cerevisiae deletion strains, locus YPL240C, strain hsp82, stronger effect = lower value 1.01 | S. cerevisiae deletion strains, locus YPL241C, strain CIN2, stronger effect = lower value 1.01 | S. cerevisiae deletion strains, locus YPL256C, strain CLN2, stronger effect = lower value 0.958 | S. cerevisiae deletion strains, locus YPR119W, strain clb2, stronger effect = lower value 0.993 | S. cerevisiae deletion strains, locus YPR141C, strain kar3, stronger effect = lower value 0.991 | S. cerevisiae deletion strains, locus YPR163C, strain tif3, stronger effect = lower value 1 | S. cerevisiae deletion strains, locus YPR167C, strain met16, stronger effect = lower value 0.997 | S. cerevisiae deletion strains, strain wtn01, stronger effect = lower value 1 | S. cerevisiae strains, strain wild type, stronger effect = lower value 1.02
